# Measurements reported in PubChem BioAssay AID504782 (NMMLSC, 2011).
# The other results are listed elsewhere or left out. A number with no mark means an inactive call. The source made the active and inactive calls.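 Rule for the calls: active = inhibition of aptamer binding above 40%, about triple the noise seen with nonglowing compounds, on plates passing quality control; inactive = the rest.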
# Biological target: Beta-adrenergic receptor kinase 1 (Homo sapiens) (UniProt P25098)
# Test: GRK2 aptamer-displacing inhibitors, hit retest, confirmation, biochemical, cherry pick 2, bead flow cytometry (AID 504782);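 for inhibition of aptamer binding: negative values mostly come from compounds that fluoresce themselves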
# Details: bead-bound GRK2, FAM-aptamer displacement; at 10 µM, stronger effect = higher value
# Sequence of Beta-adrenergic receptor kinase 1 (Homo sapiens) (P25098 whole entry, looked up): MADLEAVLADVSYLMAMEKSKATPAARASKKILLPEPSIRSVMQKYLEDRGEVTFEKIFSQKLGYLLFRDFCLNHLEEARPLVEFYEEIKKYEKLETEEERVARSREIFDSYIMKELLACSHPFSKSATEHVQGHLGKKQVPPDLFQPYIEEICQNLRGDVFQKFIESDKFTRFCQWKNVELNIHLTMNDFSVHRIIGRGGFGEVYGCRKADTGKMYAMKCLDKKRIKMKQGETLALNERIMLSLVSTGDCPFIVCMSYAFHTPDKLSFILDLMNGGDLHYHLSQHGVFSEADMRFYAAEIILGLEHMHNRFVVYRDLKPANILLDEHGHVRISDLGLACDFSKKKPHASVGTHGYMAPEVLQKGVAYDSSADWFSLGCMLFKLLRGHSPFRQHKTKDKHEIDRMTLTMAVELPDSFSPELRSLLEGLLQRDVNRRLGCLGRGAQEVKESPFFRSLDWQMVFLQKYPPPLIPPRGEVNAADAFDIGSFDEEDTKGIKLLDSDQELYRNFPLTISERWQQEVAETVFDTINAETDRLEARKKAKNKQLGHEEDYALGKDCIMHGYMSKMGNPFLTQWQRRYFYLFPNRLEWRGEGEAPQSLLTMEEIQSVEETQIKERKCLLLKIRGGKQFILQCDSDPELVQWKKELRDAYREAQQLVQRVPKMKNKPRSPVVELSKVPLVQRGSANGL
Structure (SMILES),inhibition of aptamer binding,outcome
O=[N+]([O-])c1ccccc1S(=O)(=O)Nc1cccc2cccnc12,7.36%,
CCOCCCNC(=O)c1ccc(CS(=O)(=O)c2cccc(C(F)(F)F)c2)o1,8.74%,
COc1ccccc1C(=O)N(Cc1ccc(C)o1)C1CCS(=O)(=O)C1 (stereo not given),10.1%,
CC1CCN(C(=S)NC2CC3CCC2C3)CC1 (stereo not given),-12.2%,
COc1ccc(Cl)cc1NC(=O)CCS(=O)(=O)c1ccc(Br)cc1,75.5% (active),
COc1cccc(OC)c1C(=O)Nc1ccc(Cc2ccncc2)cc1,-1.61%,
CC1Sc2ccc(S(=O)(=O)CCC(=O)NCc3ccccc3Cl)cc2NC1=O (stereo not given),2.07%,
COc1ccc(Cl)cc1NC(=O)CCS(=O)(=O)c1cc2c(cc1C)NC(=O)CO2,-12.2%,
CN=C(Nc1cccc(S(=O)(=O)N2CCOCC2)c1)c1ccccc1,-13.4%,
CCN1CCN(C(=O)N[C@@H](C(=O)N[C@@H]2C(=O)N3C(C(=O)O)=C(CSc4nnnn4C)CS[C@H]23)c2ccc(O)cc2)C(=O)C1=O,-21.6%,
Cc1ccc(S(=O)(=O)CC(=O)Nc2sc(C)c(C)c2C(N)=O)cc1,-39.3%,
NC(=O)[C@H]1CC2(CC(c3cccc(NC(=O)[C@H]4CCC(=O)N4)c3)=NO2)CN1C(=O)c1ccccc1C(=O)c1ccccc1 (stereo not given in full),-25.8%,
O=C(NC1C2CC3CC(C2)CC1C3)c1ccc(N2CCNCC2)c([N+](=O)[O-])c1 (stereo not given),-5.52%,
O=C(CCS(=O)(=O)c1ccccc1)NC1CCCC1,1.15%,
COc1cc([N+](=O)[O-])cc([N+](=O)[O-])c1NC(=O)N1CCOCC1,8.51%,
CCOC(=O)C1=C(N)N(c2ccc(C)cc2)C2=C(C(=O)CCC2)C1c1cccs1 (stereo not given),,inactive
CCc1nn(CCCN2CCN(c3cccc(Cl)c3)CC2)c(=O)n1CCOc1ccccc1,4.83%,
CCOCCc1c(O)nc(SCC(=O)NCc2ccco2)[nH]c1=O,-20.9%,
O=C(NCCCN1CCCCCC1)c1ccc(N2CCCC2=O)cc1,-112%,
O=C(C1CCCN(S(=O)(=O)c2ccc([N+](=O)[O-])cc2)C1)N1CCCCC1 (stereo not given),-14.3%,
CCC(C)(C(=O)NC1CCCCC1)N(C)C(=O)c1ccc2c(c1)OCO2 (stereo not given),-12.4%,
CC(=O)c1ccc(N2CCN(C(=O)c3ccc4nc[nH]c4c3)CC2)cc1,-5.06%,
Cc1nnc(SCC(=O)N2c3ccccc3C(C)(c3ccc(Cl)cc3)CC2(C)C)s1 (stereo not given),14.7%,
COCCn1c(N)c(NCc2ccccc2)c(=O)[nH]c1=O,-165%,
CCOc1ccc(OCC)c(NC(=O)CCS(=O)(=O)c2ccc(C)cc2)c1,-1.15%,
